Measurements: the antibiotic and cytotoxicity screens of Wong et al. (2023)
The whole screen tested about 39,000 compounds, of which about 500 (1.3%) were called active. What follows is part of a selection rich in actives, with near analogues and random picks from the rest.

Each compound was assayed on S. aureus RN4220 (assay: growth inhibition call (relative growth <= 0.2)). Details: 50 µM.

Row | Structure (SMILES) | growth inhibition call
1 | O=C(C[C@H]1CC[C@H]2[C@@H](COC[C@H](O)CN2C(=O)Nc2ccc(Cl)c(Cl)c2)O1)NCc1ccncc1 | inactive
2 | C[C@H]1CN([C@@H](C)CO)C(=O)c2cc(NS(C)(=O)=O)ccc2O[C@H]1CN(C)S(=O)(=O)c1ccccc1 | inactive
3 | C[C@H]1CN([C@@H](C)CO)C(=O)c2cc(NC(=O)CCN3CCOCC3)ccc2O[C@@H]1CN(C)Cc1ccc2c(c1)OCO2 | inactive
4 | O=C(N[C@H](c1ccc(Cl)cc1)c1ccccn1)C1CCN(CCOc2ccc(Cl)cc2Cl)CC1 | active
5 | C[C@@H]1CN([C@@H](C)CO)C(=O)CCCn2cc(nn2)CO[C@H]1CN(C)C(=O)C1CC1 | inactive
6 | Cc1cn([C@H]2C[C@H](O)[C@@H](CO)O2)c(=O)[nH]c1=O | inactive
7 | COc1ccc(C#Cc2ccc3c(c2)[C@]2(C(=O)N3)[C@H](C(=O)O)[C@H]3C(=O)O[C@H](c4ccccc4)[C@H](c4ccccc4)N3[C@@H]2c2ccc(O)cc2)cc1 | inactive
8 | CC(C)NC(=O)N(C)C[C@H]1OCCCC[C@H](C)Oc2ccc(NC(=O)Nc3ccccc3)cc2C(=O)N([C@@H](C)CO)C[C@H]1C | inactive
9 | Cc1noc(C)c1NC(=O)Nc1ccc2c(c1)C(=O)N([C@H](C)CO)C[C@@H](C)[C@H](CN(C)S(=O)(=O)c1ccc(Cl)cc1)OCCCC[C@@H](C)O2 | inactive
10 | C[C@@H]1CN([C@H](C)CO)C(=O)Cc2cc(NC(=O)CCCCCC(=O)Nc3ccccc3N)ccc2O[C@@H]1CN(C)C(=O)Nc1ccc(C(F)(F)F)cc1 | inactive
11 | C[C@@H]1CN([C@H](C)CO)C(=O)c2cc(C#Cc3ccccc3F)cnc2O[C@H]1CN(C)C(=O)C1CCOCC1 | inactive
12 | Cn1cnc(CCNC(=O)C[C@H]2CC[C@H]3[C@@H](COC[C@H](O)CN3C(=O)Nc3ccc(C(F)(F)F)cc3)O2)c1 | inactive
13 | C[C@H](CO)N1C[C@H](C)[C@H](CN(C)S(=O)(=O)c2cn(C)cn2)Oc2ccc(NC(=O)Cc3cn(C)c4ccccc34)cc2C1=O | inactive
14 | O=C(C[C@@H]1CC[C@@H]2[C@H](COC[C@@H](O)CN2C(=O)Nc2ccc(Cl)c(Cl)c2)O1)NCc1ccncc1 | active
15 | C[C@H](CO)N1C[C@H](C)[C@@H](CN(C)Cc2ccc3c(c2)OCO3)Oc2ccc(NC(=O)Nc3ccc(C(F)(F)F)cc3)cc2C1=O | inactive
16 | C[C@@H]1CN([C@@H](C)CO)C(=O)c2cc(NC(=O)CCC(F)(F)F)ccc2O[C@@H]1CN(C)Cc1ccc(Oc2ccccc2)cc1 | inactive
17 | O=C(Nc1ccc(C(F)(F)F)cc1)Nc1cccc(Cl)c1 | inactive
18 | Nc1cccc(-n2cc(CCC(=O)NO)nn2)c1 | inactive
19 | CCN(CC)CCOc1ccc(C(=C(Cl)c2ccccc2)c2ccccc2)cc1.O=C(O)CC(O)(CC(=O)O)C(=O)O | inactive
20 | C[C@H]1CN([C@@H](C)CO)C(=O)c2cccc(NC(=O)NC3CCCCC3)c2O[C@H]1CN(C)C(=O)Nc1ccc(C(F)(F)F)cc1 | inactive
21 | COC1C(OC(N)=O)C(O)C(Oc2ccc3c([O-])c(NC(=O)c4ccc(O)c(CC=C(C)C)c4)c(=O)oc3c2C)OC1(C)C.[Na+] (stereo unspecified) | active

Row | Structure (SMILES) | growth inhibition call
22 | Cc1ccc(Sc2c(-c3ccccc3)nc3sccn23)cc1 | inactive
23 | COc1ccc(S(=O)(=O)Nc2ccc3c(c2)CC(=O)N([C@@H](C)CO)C[C@H](C)[C@H](CN(C)C(=O)Nc2c(C)noc2C)O3)cc1 | inactive
24 | COC(=O)[C@@]12O[C@@H]1[C@H](O[C@@H]1O[C@H](CO)[C@@H](O)[C@H](O)[C@H]1O)C[C@H]1[C@]3(C)C[C@@H](c4ccoc4)OC(=O)[C@H]3CC[C@]12C | inactive
25 | C[C@H](CO)N1C[C@H](C)[C@@H](CN(C)Cc2ccc(C(F)(F)F)cc2)Oc2ccc(NC(=O)Nc3ccc(F)cc3)cc2CC1=O | inactive
26 | FC(F)(F)c1cc(NC(=S)Nc2ccc(Br)cc2-c2nn[nH]n2)cc(C(F)(F)F)c1 | active
27 | O=C(C[C@@H]1CC[C@H]2[C@@H](COC[C@H](O)CN2C(=O)Nc2cccc(F)c2)O1)NCc1ccccc1Cl | inactive
28 | COc1ccc2c3c([nH]c2c1)[C@@H](CO)N(Cc1ccc(cc1)Cl)C[C@]13CN(CCc2ccccc2)C1 | active
29 | COC(=O)[C@@H]1N2C(=O)[C@@H](N3C[C@](C)(OC)O[C@@H](Cc4ccccc4)[C@H]3/C=C/C3CC3)[C@H]2SC1(C)C | inactive
30 | Cn1c(=O)c2c(ncn2CC(=O)N2CCN(c3ccccc3F)CC2)n(C)c1=O | inactive
31 | Cc1ccc(S(=O)(=O)N(C)C[C@H]2OCCCC[C@H](C)Oc3ccc(NC(=O)NC4CCCCC4)cc3C(=O)N([C@H](C)CO)C[C@@H]2C)cc1 | inactive
32 | C[N+](C)(CCOc1ccccc1)Cc1ccccc1.O=C([O-])c1cc2ccccc2cc1O | inactive
33 | COc1ccc2c3c(n(c2c1)C)[C@@H](CO)N(C[C@]13CCN(CC1)C(=O)c1ccccc1F)C(=O)Nc1ccccc1F | inactive
34 | C[C@H]1CN([C@@H](C)CO)C(=O)CCCn2nncc2CO[C@H]1CN(C)C(=O)Nc1ccc(C(F)(F)F)cc1 | active
35 | C[C@H]1CN([C@@H](C)CO)C(=O)Cc2cc(NS(=O)(=O)c3cn(C)cn3)ccc2O[C@H]1CN(C)C(=O)NC1CCCCC1 | inactive
36 | C[C@@H]1CN([C@@H](C)CO)S(=O)(=O)c2ccc(C#Cc3ccc(F)cc3)cc2O[C@@H]1CN(C)C(=O)CN(C)C | inactive
37 | Cc1noc(C)c1S(=O)(=O)Nc1ccc2c(c1)C(=O)N([C@@H](C)CO)C[C@H](C)[C@@H](CN(C)C(=O)Nc1ccc3c(c1)OCO3)O2 | inactive
38 | COc1ccc(Nc2ccc(-c3ccncc3)s2)cc1Cl | inactive
39 | C[C@H](CO)N1C[C@H](C)[C@H](CN(C)C(=O)Nc2cccc(C(F)(F)F)c2)OCc2cnnn2CCCC1=O | active
40 | CCCN(C)C[C@H]1OCCCC[C@@H](C)Oc2ccc(NC(=O)Nc3ccc(F)cc3)cc2C(=O)N([C@H](C)CO)C[C@@H]1C | inactive
41 | C#CC[C@H](c1nc2cc(Cl)ccc2c(=O)n1Nc1ccccc1)N(CCCN)C(=O)c1cccc(Cl)c1F | active
42 | C[C@@H]1CN([C@@H](C)CO)C(=O)c2cc(-c3cccc(C(=O)N(C)C)c3)cnc2O[C@H]1CN(C)S(=O)(=O)c1ccc(F)cc1 | inactive
